Experimental findings from PubChem BioAssay (NCI) are described below.

Test systems include HT29 colon; SNB-75 CNS; SNB-19 CNS; U251 CNS; PC-3 prostate; SK-MEL-5 melanoma; UACC-62 melanoma; LOX IMVI melanoma; SK-MEL-28 melanoma; SK-MEL-2 melanoma; EKVX NSCLC; SN12C renal; UO-31 renal; TK-10 renal; ACHN renal; CAKI-1 renal; A498 renal; CCRF-CEM leukemia; MOLT-4 leukemia.
What all share (experiment): NCI-60 one-dose screen, 48 h (100 = growth as untreated, 0 = no growth, -100 = all killed)
What all share (details): 10 µM unless noted

Structures are written as SMILES. The panel holds about 83,000 compounds, 20% with a hit somewhere; the sample as a whole holds those more often.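 Method: cells in 96-well plates; compound added at one concentration; 48 h incubation; percent growth measured; values under 10 scored active.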 A number with no mark means an inactive call. The source made the active and inactive calls.

With `O=C(Cn1c(=O)sc2ccccc21)NNS(=O)(=O)c1ccccc1[N+](=O)[O-]`, the growth was 99.3% in the experiment on HT29 colon; 83.3% in the experiment with SNB-75 CNS; 103% in the experiment on SNB-19 CNS; 97.9% in the experiment on U251 CNS; 96.2% in the experiment on PC-3 prostate; 101% in the experiment on SK-MEL-5 melanoma. Further, the growth in the experiment with UACC-62 melanoma is 98.8%; in the experiment with LOX IMVI melanoma it was 96.4%; with SK-MEL-28 melanoma, 104%; in the experiment on SK-MEL-2 melanoma, 103%; with EKVX NSCLC, 98.5%; with SN12C renal it was 109%. Besides, the growth in the experiment on UO-31 renal is 86.1%; in the experiment with TK-10 renal, 104%; in the experiment with ACHN renal, 101%; in the experiment with CAKI-1 renal, 85.2%; in the experiment with A498 renal it was 110%; in the experiment with CCRF-CEM leukemia it was 102%. Besides, in the experiment on MOLT-4 leukemia, the growth was 101%.

As for `CNC(=O)c1cc(Oc2ccc3c(c2)sc2nc(-c4cc(OC)c(OC)c(OC)c4)cn23)ccn1`, the growth in the experiment with HT29 colon is 65.3%; in the experiment with SNB-75 CNS, 50.3%; in the experiment on U251 CNS, 61.9%; in the experiment with PC-3 prostate, 34.3%; with SK-MEL-5 melanoma, -13.9% (active); with UACC-62 melanoma, 44.5%. The growth with LOX IMVI melanoma was 58%; in the experiment on SK-MEL-28 melanoma, 63.5%; in the experiment on SK-MEL-2 melanoma it was 54.3%; in the experiment on EKVX NSCLC, 50.2%; with SN12C renal, 53.1%; in the experiment with UO-31 renal, 30.3%. For the same molecule, the growth was 50.3% with TK-10 renal; 51.9% with ACHN renal; 43.6% in the experiment with CAKI-1 renal; 53.7% in the experiment with A498 renal; 39.4% in the experiment on CCRF-CEM leukemia; 18.3% in the experiment on MOLT-4 leukemia.

For the molecule `CCSc1nc(NC)c2cc(-c3ccc(C(F)(F)F)cc3)ccc2n1`, the growth with HT29 colon is 98.9%; with SNB-75 CNS, 99.4%; in the experiment with SNB-19 CNS, 97%; in the experiment on U251 CNS, 103%; in the experiment with PC-3 prostate, 94.9%; in the experiment on SK-MEL-5 melanoma, 97.9%. The growth with UACC-62 melanoma was 92.9%; in the experiment on LOX IMVI melanoma, 106%; with SK-MEL-28 melanoma, 95%; in the experiment on SK-MEL-2 melanoma, 98.2%; with EKVX NSCLC, 96.6%; in the experiment on SN12C renal, 95.1%. The growth in the experiment with UO-31 renal was 92.2%; in the experiment with TK-10 renal, 121%; in the experiment with ACHN renal, 97.6%; in the experiment on CAKI-1 renal, 96.3%; in the experiment with A498 renal it was 112%; in the experiment with CCRF-CEM leukemia it was 95.6%. In addition, in the experiment with MOLT-4 leukemia, the growth was 93.4%.

Regarding `COc1ccc(C(c2cc(OC)c(OC)c(OC)c2)N2CCN(c3ccccc3)CC2)cc1` (stereo unspecified), the growth in the experiment with HT29 colon is 63.5%; in the experiment with SNB-75 CNS it was 90.2%; with SNB-19 CNS it was 84.1%; with U251 CNS, 96.4%; in the experiment on PC-3 prostate, 73.3%; with SK-MEL-5 melanoma, 85.2%. Also, the growth in the experiment on UACC-62 melanoma is 55.2%; in the experiment with LOX IMVI melanoma, 87.3%; in the experiment on SK-MEL-28 melanoma, 84.5%; in the experiment with SK-MEL-2 melanoma, 69.3%; with EKVX NSCLC it was 99.6%; in the experiment with SN12C renal it was 101%. Also, the growth with UO-31 renal was 73.4%; in the experiment on TK-10 renal it was 106%; in the experiment with ACHN renal it was 98%; with CAKI-1 renal, 86.4%; in the experiment with A498 renal, 89.2%; in the experiment with CCRF-CEM leukemia, 82.6%. Also, the growth in the experiment with MOLT-4 leukemia is 72.8%.

With `CN1C(=O)/C(=C/c2cn(-c3ccccc3)nc2-c2ccccc2)SC1=S`, the growth in the experiment with HT29 colon was 109%; in the experiment with SNB-75 CNS, 101%; with SNB-19 CNS, 100%; with U251 CNS, 110%; in the experiment on PC-3 prostate, 90.2%; with SK-MEL-5 melanoma, 98%. Besides, the growth in the experiment with UACC-62 melanoma is 86.7%; with LOX IMVI melanoma it was 89.6%; in the experiment on SK-MEL-28 melanoma it was 105%; in the experiment on SK-MEL-2 melanoma, 107%; in the experiment on EKVX NSCLC it was 102%; in the experiment on SN12C renal, 100%. For the same molecule, the growth is 92.2% in the experiment on UO-31 renal; 112% in the experiment on TK-10 renal; 100% with ACHN renal; 89.1% in the experiment with CAKI-1 renal; 79.2% with A498 renal; 107% with CCRF-CEM leukemia. In the experiment on MOLT-4 leukemia, the growth is 114%.

With `Cc1cccc2c1NC(=O)C2(c1ccc(O)cc1)c1ccc(O)cc1`, the growth in the experiment on HT29 colon was 79.2%; in the experiment on SNB-75 CNS, 23.1%; with SNB-19 CNS it was 102%; in the experiment with U251 CNS, 90.1%; with PC-3 prostate, 38.9%; in the experiment with SK-MEL-5 melanoma it was 96.5%. The growth was 83.8% with UACC-62 melanoma; 59.2% in the experiment with LOX IMVI melanoma; 106% in the experiment on SK-MEL-28 melanoma; 89.2% in the experiment with SK-MEL-2 melanoma; 75.7% in the experiment with EKVX NSCLC; 11.2% with SN12C renal. For the same molecule, the growth with UO-31 renal is 89.2%; with TK-10 renal, 28.8%; in the experiment on ACHN renal, 78.5%; in the experiment with CAKI-1 renal it was 94.1%; in the experiment on A498 renal, 81.5%; in the experiment with CCRF-CEM leukemia, 71.2%. Besides, the growth with MOLT-4 leukemia is 84.2%.

Consider `CCOC(=O)C1=C(NC)OCC1=O`, for which the growth is 99.6% in the experiment on HT29 colon; 99.1% in the experiment on SNB-75 CNS; 109% in the experiment with SNB-19 CNS; 96.5% with U251 CNS; 85.7% with PC-3 prostate; 93.4% in the experiment with SK-MEL-5 melanoma. The growth is 103% in the experiment with UACC-62 melanoma; 101% with LOX IMVI melanoma; 110% with SK-MEL-28 melanoma; 116% in the experiment on SK-MEL-2 melanoma; 99.3% with EKVX NSCLC; 103% in the experiment with SN12C renal. The growth is 88.3% in the experiment with UO-31 renal; 99.4% in the experiment on TK-10 renal; 110% with ACHN renal; 100% with CAKI-1 renal; 86.1% in the experiment with A498 renal; 101% in the experiment with CCRF-CEM leukemia. Moreover, in the experiment with MOLT-4 leukemia, the growth is 97.3%.

Take `O=C(CSc1nc2ccc([N+](=O)[O-])cc2[nH]1)Nc1cccc(C(F)(F)F)c1`: the growth in the experiment with HT29 colon was 11.3%; in the experiment with SNB-75 CNS, 25.5%; with SNB-19 CNS, 15.2%; with U251 CNS, 16.4%; in the experiment with PC-3 prostate, 9.66% (active); in the experiment with SK-MEL-5 melanoma it was -1.54% (active). Moreover, the growth is 6.34% (active) in the experiment with UACC-62 melanoma; 26.9% in the experiment on LOX IMVI melanoma; 22.2% in the experiment on SK-MEL-28 melanoma; -5.5% (active) with SK-MEL-2 melanoma; 23.9% with EKVX NSCLC; 9.37% (active) in the experiment with SN12C renal. Besides, the growth with UO-31 renal is 8.44% (active); in the experiment with TK-10 renal, 25.1%; with ACHN renal, 16%; with CAKI-1 renal, 1.15% (active); with A498 renal it was -6.75% (active); in the experiment on CCRF-CEM leukemia it was 19%. In addition, in the experiment with MOLT-4 leukemia, the growth was 8.77% (active).
